ELG1 repair inh – ELG1-dependent DNA repair inhibition | HEK293T ELG1-luciferase reporter, luminescence, 16 h; DNA damage induced by 5-fluorouridine | Potency, µM (top dose mostly 46.1 µM), usual class: inhibitors | 330,000 compounds, 2.3% hits | AID 504467; note: nearly all actives have a fitted effect of over 55% in size
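In this reporter screen, reduction of luminescence relative to DMSO vehicle indicated activity. Compounds and 5-fluorouridine were added together to 2,000 cells per well, incubated for 16 hr at 37 °C, then developed with ONE-Glo.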
FLuc counter – firefly luciferase modulation, counter-screen for miR-21 project; 360,000 compounds, 6.9% hits; Potency, µM (highest dose often 57.5 µM), usual class: inhibitors; AID 588342; purified FLuc, Km substrates, luminescence inhibition; note: nearly all actives have a fitted effect of over 55% in size
Target sequence (P08659 whole entry, looked up): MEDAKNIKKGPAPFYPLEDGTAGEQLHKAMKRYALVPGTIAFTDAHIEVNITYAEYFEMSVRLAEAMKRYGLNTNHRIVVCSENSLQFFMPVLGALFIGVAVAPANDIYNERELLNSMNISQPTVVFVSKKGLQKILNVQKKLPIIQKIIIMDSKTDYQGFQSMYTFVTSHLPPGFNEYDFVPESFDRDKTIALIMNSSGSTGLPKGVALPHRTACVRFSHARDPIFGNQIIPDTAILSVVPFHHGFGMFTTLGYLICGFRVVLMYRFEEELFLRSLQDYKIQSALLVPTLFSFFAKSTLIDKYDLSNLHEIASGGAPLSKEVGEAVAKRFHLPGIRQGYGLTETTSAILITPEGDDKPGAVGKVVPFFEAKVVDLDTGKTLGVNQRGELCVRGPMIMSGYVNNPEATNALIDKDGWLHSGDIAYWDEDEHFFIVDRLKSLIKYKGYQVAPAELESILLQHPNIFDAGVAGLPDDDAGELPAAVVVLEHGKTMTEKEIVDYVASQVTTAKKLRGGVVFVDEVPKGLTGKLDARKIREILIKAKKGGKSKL
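Biochemical qHTS of compounds, final roughly 60 µM downward over six points, against 10 nM purified firefly luciferase using Km concentrations of substrates (10 uM D-luciferin, 10 uM ATP) in Tris acetate pH 7.5 buffer; luminescence output.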
SMN2 splice enh – increases expression of the SMN2 splice variant. HEK293 SMN2-luciferase splicing reporter, luminescence, 30-36 h. 210,000 compounds, 2.8% hits. Potency, µM (top dose mostly 46.1 µM), usual class: activators. AID 1458; note: nearly all actives have a fitted effect of over 55% in size
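HEK293 cells carry an SMN2 minigene-luciferase reporter in which exon 7 inclusion puts luciferase in frame. Cells were seeded at 2000 cells/well, attached for 10-12 hours, then exposed to compounds for 30-36 hours at 37C before ONE-Glo luminescence.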
NPC1 promoter act – activators of NPC1 promoter | AID 485313 | Huh7 NPC1 promoter luciferase reporter, 24 h | 320,000 compounds, 2.4% hits | Potency, µM (top dose mostly 9.22 µM), usual class: activators; note: nearly all actives have a fitted effect of over 60% in size
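Quantitative HTS used a cell-based reporter: Huh7 cells stably bearing the NPC1 promoter upstream of luciferase were treated with compounds for 24 h, and promoter activation was read as luminescence.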
Rab9 prom act – activates the Rab9 promoter | 320,000 compounds, 2.8% hits | Potency, µM (doses to about 9.22 µM), hits mostly activators | AID 485297 | Huh7 Rab9 promoter-luciferase reporter, luminescence, 24 h; note: nearly all actives have a fitted effect of over 60% in size
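Huh7 reporter line, Rab9 promoter upstream of luciferase. Compound exposure 24 h at 37 °C in reduced-serum medium with 10% FBS. Read-out: luminescence.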
ELG1 genotoxic – inducers of genotoxicity in HEK293T ELG1-luciferase cells; HEK293T ELG1-luciferase reporter, luminescence, 16 h; Potency, µM (titrated, usually from 46 µM), hits mostly activators; 330,000 compounds, 1.3% hits; note: nearly all actives have a fitted effect of over 60% in size
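HEK293T cells expressing luciferase-tagged ELG1 were exposed to compound or DMSO vehicle for 16 hr at 37 °C and 5% CO2. Luciferase activity was then measured with ONE-Glo after 30 min at room temperature.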
Hits are given with their value; - = inactive; ? = inconclusive; . = no result shown; [ ] = remark or other dose. Most compounds without a hit are left out; they make up all but 9.2% or so of the library. Calls come from the whole dose curve; as a rule, active = well fitted curve in the direction sought with a large enough effect; inconclusive = small, poorly fitted or top-dose-only effect, or another doubt; inactive = no such curve, though single readings can be large; an effect the other way counts as inactive or inconclusive.

SMILES | ELG1 repair inh | FLuc counter | SMN2 splice enh | NPC1 promoter act | Rab9 prom act | ELG1 genotoxic
Oc1nc(Nc2ccc(F)cc2)sc1/C=C1\C=Nc2ccccc21 | ? | ? | . | - | - | -
CC(=O)NCc1ccc(-c2csc(NC(=O)CCc3nc4ccccc4c(=O)[nH]3)n2)s1 | 21µM | . | . | . | . | -
Cc1ccc(OCc2cc(C(=O)N3CCC(c4ccccc4Cl)C3)no2)cc1C (centres undefined) | ? | 27µM | . | ? | ? | ?
COc1ccc(NC(=O)C(C)N2c3cccc4cccc(c34)S2(=O)=O)cc1 (centres undefined) | ? | - | - | - | - | -
CCOC(=O)C1=C(CN2CCN(C(=O)c3ccco3)CC2)NC(=O)NC1c1ccc(F)cc1 (centres undefined) | - | - | . | - | - | -
COc1ccccc1N(Cc1ccccc1)S(=O)(=O)c1cccc(C(=O)NC2CC(C)(C)NC(C)(C)C2)c1 | - | - | . | - | - | -
COc1ccc(NC(=O)c2sc(SC)nc2N)cc1 | ? | 12µM | 13µM | ? | ? | 18µM
O=C(CCCN1C(=O)/C(=C/c2ccc(F)cc2)SC1=S)NCCCn1ccnc1 | - | ? | . | - | - | -
Cc1nn(-c2ccccn2)c2nc(-c3cccs3)cc(C(=O)NCc3ccco3)c12 | ? | 6.7µM | . | - | - | -
O=C(NCc1cccs1)c1cc(-c2cccc(Cl)c2)on1 | ? | - | - | - | ? | ?
O=C1CC(/C=C/c2cccnc2)=Nc2ccccc2N1 | ? | - | - | - | - | -
Cc1cccn2c(=O)c3cc(C(=O)NCCc4ccccc4)c(=N)n(Cc4ccco4)c3nc12 | 14.6µM | - | . | - | - | -
COc1ccc(Cc2nc(-c3cccs3)no2)cc1OC | - | ? | - | - | - | -
CC[n+]1c(/C=C/C=C2/N(C)c3ccccc3C2(C)C)sc2ccccc21 | . | . | . | - | - | .
O=C(N/N=C/c1ccccc1F)NC1CCCCC1 | ? | 23.9µM | ? | ? | 2.82µM | ?
Cc1ccc(-c2cnc3c(Cl)c(C)nn3c2)cc1 | ? | 1.3µM | 3.2µM | ? | 0.45µM | ?
Cc1ccc(/C=C/C(=O)Nc2ccc(Oc3ccccc3)cc2)o1 | ? | 6.01µM | - | - | - | -
CCC(SC1=NCCS1)C(=O)Nc1nnc(-c2ccccc2OC)s1 (centres undefined) | 18µM | - | - | - | - | -
COCc1ccc(C(=O)N(C)CC2CCCN(CCc3ccc(Cl)cc3)C2)o1 (centres undefined) | - | - | . | - | - | -
O=C(Nc1ccc(Cl)cn1)c1cccc(F)c1 | ? | 11µM | 16µM | ? | ? | ?
CCc1ccc(OCC2c3cc(OC)c(OC)cc3CCN2C(=S)NCCOC)cc1 (centres undefined) | 23µM | - | - | - | - | -
CCOC(=O)C1CCCN(C(=O)c2cc3cc4ccc(OC)cc4nc3o2)C1 (centres undefined) | - | ? | . | - | - | -
COc1ccc(C(=O)Nc2ccccc2C(=O)Nc2ccc(C(=O)O)cc2)cc1 | ? | 0.757µM | . | ? | ? | ?
O=C(NCc1ccc(C(F)(F)F)cc1)C1CC(c2c(Cl)cccc2Cl)=NO1 (centres undefined) | - | - | - | - | - | -
Cc1csc(N/N=C/c2ccc(O)c([N+](=O)[O-])c2)n1 | ? | 21µM | - | - | - | ?
SMILES | ELG1 repair inh | FLuc counter | SMN2 splice enh | NPC1 promoter act | Rab9 prom act | ELG1 genotoxic
O=[N+]([O-])c1cccc(-c2nnc(-c3ccccc3F)o2)c1 | ? | 12µM | . | 2.5µM | 2µM | ?
COc1ccc(NS(=O)(=O)c2ccc(-c3coc(C)n3)cc2)cc1OC | 0.41µM | - | . | - | - | -
O=[N+]([O-])c1ccc(-c2ncc(-c3ccc(Br)cc3)o2)cc1 | ? | ? | . | ? | ? | -
COc1ccc(N(CC(=O)Nc2ccc3c(c2)OCO3)S(=O)(=O)c2ccccc2)cc1OC | ? | - | . | - | - | -
CCOc1ccc(-c2csc(NC(=O)C3CCCO3)n2)cc1 (centres undefined) | - | 15µM | - | - | - | ?
Cc1ccccc1NC(=O)c1cnc2ccccn2c1=O | ? | 0.757µM | ? | ? | 0.794µM | ?
Cc1ccc(CNC(=O)Cn2cc(S(=O)(=O)Cc3ccccc3Cl)c3ccccc32)cc1 | . | - | . | . | . | .
CCc1ccc(O)c(-c2cc(C(=O)Nc3cccnc3)[nH]n2)c1 | ? | 11µM | . | 1.6µM | 2.2µM | ?
